Source: PubChem BioAssay (NCI)
The panel holds about 83,000 compounds, 20% with a hit somewhere; the sample as a whole holds those more often.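 Plates (96-well) were seeded with cells, treated with compound at one concentration, and incubated for 48 hours before percent growth was determined.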 Values without a mark were called inactive. Activity calls are given as the source filed them. How the source made its calls: active means growth percent below 10; inactive means the rest.

Tested on: SK-OV-3 ovarian
Assay: NCI-60 one-dose screen, 48 h (100 = growth as untreated, 0 = no growth, -100 = all killed)
Conditions: 10 µM unless noted

Structure (SMILES)	growth
C#Cc1cccc(NC(=O)c2cccc(NC(=O)CCl)c2)c1	56.4% [8.25 µM]
N#CC1=C(N)Oc2c(ccc3ccccc23)C1c1ccccc1Cl (stereo not given)	59.3%
O=C(CSc1nc2ccccc2[nH]1)NCc1ccccc1	101%
COc1ccc(-c2nc(S(=O)(=O)c3ccccc3)c(S(=O)CC(=O)N3CCC(C)CC3)o2)cc1 (stereo not given)	92.2%
COc1cc(C2C3=C(COC3=O)N(CCO)c3cc4c(cc32)OCO4)cc(OC)c1OC (stereo not given)	-24.2% (active)
N#Cc1c(-c2ccccc2)nc2c(c(-c3ccccc3)nn2-c2ccccc2)c1-c1ccc(O)cc1	71.1%
CC(=O)[C@H]1CCC/C=C/[C@@H]2C[C@H](O)C[C@H]2[C@H](O)/C=C/C(=O)O1	23.9%
O=C1/C=C/[C@@H](O)[C@@H]2C[C@@H](O)C[C@H]2/C=C/CCC[C@H](CCc2cccc3ccccc23)O1	18.1%
CC(C)(C)[Si](C)(C)OC1[C@@H](O[Si](C)(C)C(C)(C)C)[C@@H](CNC(=O)NC(=O)CCl)O[C@H]1n1cnc2c(NC(=O)Nc3ccccc3)ncnc21 (stereo not given in full)	-92.9% (active)
COc1cc(CC(=O)n2ncc3ccc(N)cc32)cc(OC)c1OC	95.6%
O=C1C=CC(=O)N1c1cccc(Cl)c1	108%
COC(=O)C(CC=O)C(=O)C(=O)Nc1cccc(C(F)(F)F)c1 (stereo not given)	93.5%
CN(CCN(C)c1ccc(C(=N)N)cc1)c1ccc(C(=N)N)cc1	140%
O=C1/C=C/[C@@H](O)[C@@H]2C[C@@H](O)C[C@H]2/C=C/CCC[C@H](CCc2ccc3ncccc3c2)O1	17.5%
C#Cc1cccc(NC(=O)Nc2cccc(NC(=O)CCl)c2)c1	59% [8.25 µM]
CCNc1nc2ccc(Nc3ccnc4cc(Cl)ccc34)cc2[nH]1	108%
N#CC(C(=O)/C(=N/NC(=O)c1ccccc1O)C(C#N)c1ccccc1)c1ccccc1 (stereo not given)	45.9%
O=[N+]([O-])c1ccc(N=Nc2cc(S(=O)(=O)O)c3cccc(S(=O)(=O)O)c3c2O)cc1	102%
O=C1Nc2ccccc2/C1=C\c1c(-c2ccccc2)nc2ccccn12	30.5%
COc1cc(/C=C\c2cc(OC)c(OC)c(OC)c2)cc(N)c1OC	92.2%
